IL1B secr inh: inflammasome signaling inhibition, IL-1 beta readout; THP-1 LPS/ATP IL-1B secretion, AlphaLISA, 16 h; hits give low values; activity change, % at 57.5 µM; hit rate 4.7% among 360,000; AID 743279; in the data active means activity change below about -50%; inconclusive means mostly about -30% to -49%; further: on the % scale 0 is the no-effect control and ±100 the full control effect
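THP-1 cells pretreated 1 hr with compounds (up to 57.5 uM final), then stimulated with LPS (250 ng/mL final) plus ATP (1.25 mM final); secreted IL-1B measured by AlphaLISA after 16 hr, decreased signal indicating inhibition.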
TDP1 inh: blocks human tyrosyl-DNA phosphodiesterase 1. Q9NUW8. recombinant TDP1, AlphaScreen DNA substrate cleavage. hit rate 0.28% among 350,000. AID 485290. Potency, µM (titrated, usually from 130 µM), for inactives: at the top dose activity change, negative = inhibition, usual class: inhibitors; further: potency means the concentration at half of the fitted maximal effect; on the % scale 0 is the no-effect control and ±100 the full control effect; nearly all actives have a fitted effect of over 40% in size
Target sequence (Q9NUW8 whole entry, looked up): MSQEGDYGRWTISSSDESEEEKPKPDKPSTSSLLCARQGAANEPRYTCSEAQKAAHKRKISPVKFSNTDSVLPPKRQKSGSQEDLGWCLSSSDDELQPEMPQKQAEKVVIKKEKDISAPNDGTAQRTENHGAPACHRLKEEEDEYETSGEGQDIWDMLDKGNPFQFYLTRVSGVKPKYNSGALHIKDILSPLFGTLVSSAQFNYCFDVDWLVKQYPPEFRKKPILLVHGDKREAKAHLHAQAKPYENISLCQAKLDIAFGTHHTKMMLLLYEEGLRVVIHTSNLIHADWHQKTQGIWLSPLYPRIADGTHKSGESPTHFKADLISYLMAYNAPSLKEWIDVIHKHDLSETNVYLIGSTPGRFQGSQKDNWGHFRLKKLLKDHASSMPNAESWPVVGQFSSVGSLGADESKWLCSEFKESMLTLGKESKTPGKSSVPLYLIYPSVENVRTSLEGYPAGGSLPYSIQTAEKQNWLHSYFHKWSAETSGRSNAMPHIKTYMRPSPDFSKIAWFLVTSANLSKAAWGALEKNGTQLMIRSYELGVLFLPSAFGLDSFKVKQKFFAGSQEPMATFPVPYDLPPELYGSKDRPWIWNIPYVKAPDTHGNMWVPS
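E. coli-derived human Tdp1, 1 nM final. Cpd preinc 15 min RT; substrate 15 nM final, 5 min RT; AS bead mix 10 ug/ml final, 10 min RT. Signal loss = tyrosine-FITC cleavage. No-enzyme wells = max signal.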
HepG2 viability: HepG2 cytotoxicity, counter-screen for TGF-b inhibitors. HepG2 CAGA-GFP viability, ATP luminescence, 18 h. hit rate 0.76% among 410,000. Potency, µM (doses to about 46.1 µM), without a hit: top-dose activity change, negative = cytotoxicity, most hits filed as cytotoxic; further: potency means the concentration at half of the fitted maximal effect
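CellTiter-Glo luminescence gave cytotoxicity after 18 hours at 37 degrees C. The cells were HepG2 CAGA-GFP in 1% FBS DMEM, stimulated with 500 pg/mL TGF-beta after compound addition. %Activity was normalised to no-cell wells (complete cell-killing) and DMSO (no toxicity), and curves were fitted and classified.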
TGFb SMAD3 inh: blocks TGF-b signaling | Potency, µM (doses to about 46.1 µM), without a hit: at the highest dose activity, negative = inhibition, usual class: inhibitors | HepG2 CAGA-GFP TGF-b/SMAD3 reporter, GFP fluorescence, 18 h; TGF-beta stimulated, 500 pg/mL final | AID 588855 | hit rate 1.2% among 410,000; further: potency means the concentration at half of the fitted maximal effect; on the % scale 0 is the no-effect control and ±100 the full control effect; nearly all actives have a fitted effect of over 65% in size
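HEPG2 CAGA-GFP, 1000 cells/well; 2 h settle, 37 C; cpd via pin tool; TGF-b 500 pg/mL final; 18 h, 37 C; GFP imaging ex488/em500-530; %Activity normalised to -TGF-b and +DMSO controls; CRC fit, curve class.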
DT40 TDP1 no CPT: qHTS for Inhibitors of human tyrosyl-DNA phosphodiesterase 1 (TDP1): qHTS in cells in absence of CPT; hit rate 15% among 420,000; DT40 Tdp1-/- hTDP1 cells, no CPT, ATP luminescence, 48 h; Potency, µM (series often up to 46.2 µM), without a hit: top-dose activity change, negative = growth inhibition, hits mostly inhibitors; further: potency means the concentration at half of the fitted maximal effect; on the % scale 0 is the no-effect control and ±100 the full control effect; nearly all actives have a fitted effect of over 55% in size
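DT40 Tdp1-/-;hTDP1 cells, no CPT (DMSO vehicle only), 400 cells/well; compounds pin-transferred; ≥48 hr, 37 °C; CellTiter-Glo 30 min RT dark, luminescence read.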
TDP1 cell CPT: DT40-hTDP1 cell growth loss with CPT; chicken DT40 Tdp1-/-;hTDP1 cells + 20 nM CPT, ATP luminescence, 48 h; Potency, µM (series often up to 46.2 µM), for inactives: at the highest dose activity change, negative = growth inhibition, actives largely listed as inhibitors; hit rate 12% among 420,000; further: potency means the concentration at half of the fitted maximal effect; on the % scale 0 is the no-effect control and ±100 the full control effect; nearly all actives have a fitted effect of over 55% in size
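Chicken DT40 Tdp1-/- cells complemented with human TDP1, 400 cells/well, exposed to compounds plus 20 nM camptothecin for at least 48 h at 37 C; viability read as ATP content by CellTiter-Glo luminescence.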
* marks the source's active call; other numbers are inactive results; u = inconclusive; x = not tested or not shown; ! = a repeat was not active; [ ] = remark or other dose. Rows were chosen to be rich in hits. Some 19% of all compounds tested hit in one or more screens of this group. Unless noted, the call rests on the fitted dose curve; in most records, active means well fitted curve in the direction sought with a large enough effect; inconclusive means small, poorly fitted or top-dose-only effect, or another doubt; inactive means no such curve, though single readings can be large; an effect the other way counts as inactive or inconclusive.

SMILES | IL1B secr inh | TDP1 inh | HepG2 viability | TGFb SMAD3 inh | DT40 TDP1 no CPT | TDP1 cell CPT
COc1ccc(-c2cc3c(=O)n(CC(=O)NCc4ccc(F)cc4)ncn3n2)cc1 | 18 | x | -4% | 0% | u | u
CCOc1ccc(-c2c(C(=O)N/N=C(\C)c3cccnc3)nnn2-c2nonc2N)cc1 | 19 | -7% | 6% | 11% | 17% | 0%
CCOc1ccc(N(CC)C(=O)CSc2n[nH]c(-c3ccccc3)n2)cc1 | x | 5% | -28% | -1% | u | u
CCOC(=O)[C@]12CCC=C1N(CCC1=CCCCC1)C(=O)[C@H](CC(=O)NCCCOC)C2 | 0 | x | x | x | u | -22%
COc1ccc(CN(C)CC(=O)Nc2cc(OC)c([N+](=O)[O-])cc2C)c(OC)c1 | u | 5% | -20% | -27% | 15µM* | 13µM*
CCOC(=O)C1(C)CCCN1C(=O)c1cccc2ccccc12 (centres undefined) | 53 | x | 6% | 3% | 18µM* | 12µM*
Cc1cccc(C(=O)N2CCNC(=O)C2CC(=O)Nc2ccc(F)cc2)c1 (centres undefined) | x | 3% | 10% | 18% | 4% | 6%
Cc1ccc(NC(=O)c2cnccn2)cc1S(=O)(=O)N1CCCCCC1 | 14 | -17% | -3% | -9% | 23µM* | u
COc1ccc(-c2cn3cc(C(F)(F)F)cc(Cl)c3n2)cc1 | 58 | x | -8% | -15% | 18µM* | u
COC(=O)Nc1nc2ccc(S(=O)c3ccccc3)cc2[nH]1 (centres undefined) | x | 8% | x | x | 8.4µM* | u
N#CC1=C2SCN(C3CCCCC3)CN2C(=O)CC1c1ccc(F)cc1 (centres undefined) | x | 5% | -29% | -16% | 16µM* | u
Cc1ccc(CNC(=O)c2c(-c3ccccc3)sc3ccccc23)o1 | -25 | 0% | -15% | u | 16µM* | u
Cc1ccc(CNC(=O)Cn2c(=O)n(Cc3ccccc3)c(=O)c3sc4ccccc4c32)cc1 | x | -4% | 13% | -1% | u | u
CC(Cc1ccccc1)C(=O)NCCc1c[nH]c2ccccc12 (centres undefined) | x | 18% | x | x | x | x
CCn1c(N2CCN(S(=O)(=O)c3ccc(Cl)cc3)CC2)nc2ccccc21 | -87* | 2% | 2% | u | 15µM* | 15µM*
Cc1ccc(Cc2c(C)nc3nc(SCC(=O)NCCCN4CCCCC4)nn3c2C)cc1 | -62* | 4%[0.0935 µM] | -12% | 9% | -15% | 3%
FC(F)(F)c1cc(CN2CC[C@@]3(CCCNC3)C2)cc(C(F)(F)F)c1 | x | x | x | x | 15µM* | u
Cc1ccccc1OCCN1CCC(Cc2ccccc2)CC1 | -10 | -3% | -47% | -23% | 21µM* | u
O=C(CCCOc1ccccc1)Nc1ccc(Cl)c(S(=O)(=O)N2CCOCC2)c1 | u | -1% | -2% | u | 16µM* | 18µM*
C=CCNC(=O)/C(C#N)=C/c1c(N(Cc2ccccc2)Cc2ccccc2)nc2ccccn2c1=O | -53* | 4% | -15% | 0% | u | u
Cc1cccc(C)c1NC(=S)N(Cc1ccccc1)Cc1cccs1 | u | 5% | -4% | -14% | u | u
CC(C)C(N)C(=O)O (centres undefined) | x | 1% | x | x | -5% | -1%
Cc1nc2cc(NS(=O)(=O)c3cccc4cccnc34)ccc2s1 | -14 | x | -9% | 0% | 9.2µM* | 16µM*
CCn1cc(/C=C(\NC(=O)c2ccccc2)C(=O)NCCCn2ccnc2)c2ccccc21 | -23 | x | 1% | -1% | -18% | -18%
O=C1NCCCC1C(=O)N/N=C/c1cc([N+](=O)[O-])ccc1O (centres undefined) | 84 | 7% | -23% | -19% | u | -22%
SMILES | IL1B secr inh | TDP1 inh | HepG2 viability | TGFb SMAD3 inh | DT40 TDP1 no CPT | TDP1 cell CPT
Cc1ccccc1OCC(=O)Nc1cccc(C(=O)O)c1 | 26 | 3% | 4% | 15% | 5% | 5%
COC1OC2COC(c3ccccc3)OC2C(O)C1NC(C)=O (centres undefined) | 15 | x | -79% | 6% | -9% | 9%
CCOc1ccc(C(=O)NCCc2ccccc2)cc1 | -24 | 3% | -42% | 10% | -2% | -26%
O=C(Cn1ccc(=O)[nH]c1=O)NCCO | 3 | 0% | 4% | 21% | -13% | -2%
C#CCNC(=O)C[C@@H]1C[C@@]2(C(=O)OCC)CCCC=C2N(Cc2ccccc2)C1=O | -9 | x | x | x | -18% | -13%
CN1CCN(c2ccc(CNS(=O)(=O)c3ccsc3)cc2)CC1 | 8 | 0% | -9% | -2% | u | -13%
CCCCCc1nnc(NC(=O)CN2C(=O)C3CCCCC3C2=O)s1 (centres undefined) | -3 | 1% | 9% | -2% | 12% | 12%
CCOC(=O)c1c(-c2ccccc2)oc2ccc(N(C(C)=O)S(=O)(=O)c3ccc(CC)cc3)cc12 | x | x | -9% | -5% | 5.8µM* | 16µM*
CCOc1ccc2nc(NC(=O)CS(=O)(=O)c3ccc(C)cc3)sc2c1 | 17 | 8% | -42% | 24% | 16µM* | -14%
CCOC(=O)C1CCCN(S(=O)(=O)CCNC(=O)c2cccc(OC)c2)C1 (centres undefined) | -68* | x | -11% | -8% | -46% | -37%
O=C1NC(Cc2ccccc2)c2nc3ccc(F)cc3c(=O)n2-c2ncccc21 (centres undefined) | -6 | x | 0% | 15% | 21µM* | u
Fc1ccc(CNCc2ccco2)cc1 | -2 | x | 1% | -21% | 18% | -23%
C#CCOCCOCCOCCNc1nc(N2CCN(C(=O)CCCCCCCCCCNC(=O)[C@@H](CCC(=O)O)n3cc(CCCCCN)nn3)CC2)nc(N2CCN(C(=O)CCCCCCCCCCNC(=O)[C@H](CO)n3cc(CCCCCN)nn3)CC2)n1 | u | 7% | -22% | u | 3% | 5%
COc1ccccc1C(=O)N1CCOc2ccc(CN3CCN(Cc4ccccn4)CC3)cc2C1 | x | x | x | x | -4% | 2%[9.04 µM]
O=C(Nc1ccc(Br)cc1)Nc1ccccc1Cl | u | -6% | -12% | -20% | 10µM* | 15µM*
CCCCc1ccc(NC(=O)c2cc(-c3ccc(C)c(F)c3)on2)cc1 | x | 6% | 1% | 15% | -8% | -3%
COc1ccc(NC(=O)CSc2c3c(nc4ccccc24)CCC3)cc1Cl | x | -12% | -7% | -5% | -73% | 0.58µM*

Bioassay records (PubChem)
